For experiment [1] the following is noted: Ebola virus entry assay, green fluorescence channel.
The conditions of experiment [2]: Ebola virus entry assay, blue channel fluorescence.
The conditions of experiment [3]: Ebola virus entry assay, ratio channel.
For experiment [4] the following is noted: Ebola virus entry assay, green channel fluorescence.
The conditions of experiment [5]: Ebola virus entry assay, reporter ratio channel; Channel type: primary.
The conditions of experiment [6]: Ebola virus entry assay, blue channel (ratio component).

Values without a mark were called inactive. For part of these data: Entries with a potency or affinity are not part of this list. Calls of active or inactive are those of the source. No rule for the calls is given here. Bridge positions count the residues as written; N and C are the ends. Square brackets hold non-standard residues; d marks the D form. Peptide text beside a SMILES is read from it. hArg = N=C(N)NCCCC[C@H](N)C(=O)O; Mpa = O=C(O)CCS
For efficacy in this document: 0% is about no effect.

`O=C(NOCC1CC1)c1ccc(F)c(F)c1Nc1ccc(I)cc1Cl`: in experiment [1], the efficacy was 18.5%. Besides, the concentration at half-maximal activity (AC50) (in general, the concentration giving half of the maximal activity seen) was 7.94 µM (active) in experiment [2], 15.8 µM (active) in experiment [3] and 15.8 µM (active) in experiment [5]. Moreover, the molecule was called inactive in experiment [4] and in experiment [6].
Take `CC1CC(OC(=O)C(O)c2ccccc2)CC(C)(C)N1C` (stereo not given): the efficacy in experiment [1] was 9.62%. Besides, the molecule was classed as inactive in experiment [2], in experiment [3], in experiment [4], in experiment [5] and in experiment [6].
For `NC(=O)[C@@H]1CSSCCC(=O)N[C@@H](CCCCN=C(N)N)C(=O)NCC(=O)N[C@@H](CC(=O)O)C(=O)N[C@@H](Cc2c[nH]c3ccccc23)C(=O)N2CCC[C@H]2C(=O)N1` ([Mpa][hArg]GDWPC-NH2; disulfide 1-7), in experiment [1], the efficacy was 12.3%. The outcome in experiment [2], in experiment [3], in experiment [4], in experiment [5] and in experiment [6] was inactive.
In the case of `CCCN(CCC)C(=O)C(CCC(=O)O)NC(=O)c1ccccc1` (stereo not given), the efficacy in experiment [1] was 17.5%. Also, the result in experiment [2], in experiment [3], in experiment [4], in experiment [5] and in experiment [6] was inactive.
As for `COc1ccc2c(c1)C(=O)N(CCc1ccc(S(=O)(=O)NC(=O)NC3CCCCC3)cc1)C(=O)C2(C)C`, the efficacy in experiment [1] was -16.1%. For the same molecule, the molecule was called inactive in experiment [2], in experiment [3], in experiment [4], in experiment [5] and in experiment [6].
Regarding `O=c1cc(CO)occ1O`, in experiment [1], the efficacy is 16.7%. Further, the result in experiment [2], in experiment [3], in experiment [4], in experiment [5] and in experiment [6] was inactive.
With `CN1CCN(c2cc3c(nn2)Oc2ccccc2N3C)CC1`, the efficacy in experiment [1] was -18%. In addition, the outcome in experiment [2], in experiment [3], in experiment [4], in experiment [5] and in experiment [6] was inactive.
For `C#Cc1ccc(-c2ccccc2F)cc1`, the efficacy in experiment [1] is 15.3%. In addition, the molecule was called inactive in experiment [2], in experiment [3], in experiment [4], in experiment [5] and in experiment [6].
Regarding `O=C(NN1CCCC1)NS(=O)(=O)c1ccc(Cl)cc1`, the efficacy in experiment [1] is -14.3%. Moreover, the result in experiment [2], in experiment [3], in experiment [4], in experiment [5] and in experiment [6] was inactive.
Turning to `N[C@@H](CSSC[C@H](N)C(=O)O)C(=O)O`, the efficacy in experiment [1] is -14.5%. Further, the result in experiment [2], in experiment [3], in experiment [4], in experiment [5] and in experiment [6] was inactive.
With `C[C@@H]1CC[C@@]2(OC1)O[C@H]1C[C@H]3[C@@H]4CC[C@H]5C[C@@H](O)CC[C@]5(C)[C@H]4CC(=O)[C@]3(C)[C@H]1[C@@H]2C`, the efficacy in experiment [1] was 21.9%. For the same molecule, the call in experiment [2], in experiment [3], in experiment [4], in experiment [5] and in experiment [6] was inactive.
Regarding `Nc1nc(=O)n([C@@H]2O[C@H](CO)[C@@H](O)[C@@H]2F)cc1I`, in experiment [1], the efficacy is -12.8%. Further, the result in experiment [2], in experiment [3], in experiment [4], in experiment [5] and in experiment [6] was inactive.
In the case of `CCN(CC)C(=O)c1cccc(C)c1`, the efficacy in experiment [1] is -20%. In addition, the molecule was classed as inactive in experiment [2], in experiment [3], in experiment [4], in experiment [5] and in experiment [6].
Regarding `O=C1CC2(CCCC2)CC(=O)N1CCCCN1CCN(c2ncccn2)CC1`, in experiment [1], the efficacy is 11.1%. In addition, the outcome in experiment [2], in experiment [4] and in experiment [6] was inactive. The half-maximal activity concentration (AC50) in experiment [3] and in experiment [5] was 22.4 µM (active) in each case.
As to `c1ccc([C@H]2CN3CCSC3=N2)cc1`, in experiment [1], the efficacy was -38.1%. In addition, the call in experiment [2], in experiment [3], in experiment [4], in experiment [5] and in experiment [6] was inactive.
Regarding `Nc1nc2ncc(CNc3ccc(C(=O)N[C@@H](CCC(=O)O)C(=O)O)cc3)nc2c(=O)[nH]1`, in experiment [1], the efficacy is 12.4%. Also, the outcome in experiment [2], in experiment [3], in experiment [4], in experiment [5] and in experiment [6] was inactive.
Regarding `CC(C)(Oc1ccc(CCNC(=O)c2ccc(Cl)cc2)cc1)C(=O)O`, in experiment [1], the efficacy is -16.5%. For the same molecule, the molecule was called inactive in experiment [2], in experiment [3], in experiment [4], in experiment [5] and in experiment [6].
Take `CCc1cccc2c3c([nH]c12)C(CC)(CC(=O)O)OCC3` (stereo not given): the efficacy in experiment [1] was 8.5%. In addition, the call in experiment [2], in experiment [3], in experiment [4], in experiment [5] and in experiment [6] was inactive.
As for `O=C(O)Cn1c(C(=O)Nc2nc(-c3ccccc3Cl)cs2)cc2ccccc21`, the efficacy in experiment [1] is -23.1%. Besides, the result in experiment [2], in experiment [3], in experiment [4], in experiment [5] and in experiment [6] was inactive.
On to `CN1CCN(c2c(F)cc3c(=O)c(C(=O)O)cn(CCF)c3c2F)CC1`, for which, in experiment [1], the efficacy is -28.9%. Besides, the call in experiment [2], in experiment [3], in experiment [4], in experiment [5] and in experiment [6] was inactive.
For `CNC(=O)Oc1ccc2c(c1)[C@]1(C)CCN(C)[C@@H]1N2C`, the efficacy in experiment [1] was 20.2%. For the same molecule, the molecule was called inactive in experiment [2], in experiment [3], in experiment [4], in experiment [5] and in experiment [6].
As to `CCCSS/C(CCO)=C(\C)N(C=O)Cc1cnc(C)nc1N`, in experiment [1], the efficacy was -15.5%. The molecule was classed as inactive in experiment [2], in experiment [3], in experiment [4], in experiment [5] and in experiment [6].
In the case of `CNC(=O)c1cnn(-c2nc(N)c3ncn([C@@H]4O[C@H](CO)[C@@H](O)[C@H]4O)c3n2)c1`, the efficacy in experiment [1] is 20.7%. Besides, the call in experiment [2], in experiment [3], in experiment [4], in experiment [5] and in experiment [6] was inactive.
As for `Cc1ccc2nc(N)[nH]c(=O)c2c1Sc1ccncc1`, in experiment [1], the efficacy is 17.5%. Besides, the result in experiment [2], in experiment [3], in experiment [4], in experiment [5] and in experiment [6] was inactive.
Regarding `CC[N+](CC)(CC(=O)Nc1c(C)cccc1C)Cc1ccccc1`, the efficacy in experiment [1] was -14.7%. The molecule was called inactive in experiment [2], in experiment [3], in experiment [4], in experiment [5] and in experiment [6].
For the molecule `CC(=C(CCOC(=O)C(C)C)SSC(CCOC(=O)C(C)C)=C(C)N(C=O)Cc1cnc(C)nc1N)N(C=O)Cc1cnc(C)nc1N`, the efficacy in experiment [1] is -18%. Also, the molecule was called inactive in experiment [2], in experiment [3], in experiment [4], in experiment [5] and in experiment [6].
In the case of `CO/N=C(\C(=O)O)c1csc(NC(=O)CCl)n1`, the efficacy in experiment [1] was 7.58%. For the same molecule, the outcome in experiment [2], in experiment [3], in experiment [4], in experiment [5] and in experiment [6] was inactive.
Turning to `Nc1ccc(S(=O)(=O)Nc2cnc3ccccc3n2)cc1`, the efficacy in experiment [1] was -10.5%. The call in experiment [2], in experiment [3], in experiment [4], in experiment [5] and in experiment [6] was inactive.
`CC(=O)OC[C@H]1O[C@@](COC(C)=O)(O[C@H]2O[C@H](COC(C)=O)[C@@H](OC(C)=O)[C@H](OC(C)=O)[C@H]2OC(C)=O)[C@@H](OC(C)=O)[C@@H]1OC(C)=O`: the efficacy in experiment [1] was 9.99%. Moreover, the call in experiment [2], in experiment [3], in experiment [4], in experiment [5] and in experiment [6] was inactive.
Consider `NC(CSCC(=O)O)C(=O)O` (stereo not given), for which, in experiment [1], the efficacy is -16%. Further, the result in experiment [2], in experiment [3], in experiment [4], in experiment [5] and in experiment [6] was inactive.
For `NS(=O)(=O)c1cc2c(cc1Cl)NC(CSCc1ccccc1)=NS2(=O)=O`, the efficacy in experiment [1] is 11.6%. Further, the call in experiment [2], in experiment [3], in experiment [4], in experiment [5] and in experiment [6] was inactive.
Turning to `CNC(=O)CN(CCN(CCN(CC(=O)[O-])CC(=O)NC)CC(=O)[O-])CC(=O)[O-].O.[Gd+3]`, the efficacy in experiment [1] is -24.9%. The outcome in experiment [2], in experiment [3], in experiment [4], in experiment [5] and in experiment [6] was inactive.
As to `CC(C)[C@@H]1CC[C@@H](C)CC1=O`, the efficacy in experiment [1] was -22.8%. The result in experiment [2], in experiment [3], in experiment [4], in experiment [5] and in experiment [6] was inactive.
For `CCN(CC)CCN`, in experiment [1], the efficacy is -14.9%. The molecule was classed as inactive in experiment [2], in experiment [3], in experiment [4], in experiment [5] and in experiment [6].
In the case of `FC(F)(F)C(Cl)Br` (stereo not given), the efficacy in experiment [1] was 31.6%. For the same molecule, the result in experiment [2], in experiment [3], in experiment [4], in experiment [5] and in experiment [6] was inactive.
